From PubChem BioAssay (NCI)
This is part of a sample that, as a whole, favours compounds with a hit. Of some 83,000 tested, about 20% had one in any assay.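 For each line, cells grew in 96-well plates with the test compound present at a single concentration for 48 hours.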 Calls of active or inactive are those of the source. How the source made its calls: active means growth percent below 10; inactive means the rest.

The molecules below were run on MDA-MB-468 breast (assay: NCI-60 one-dose screen, 48 h (100 = growth as untreated, 0 = no growth, -100 = all killed)). Conditions: 10 µM unless noted.

| Structure (SMILES) | growth |
| --- | --- |
| CC(C)n1cc(C2=C(c3cccc4ccccc34)C(=O)NC2=O)c2cc(Br)ccc21 | 44.4% (inactive) |
| C=C(C)[C@@H]1CC[C@]2(C(=O)NCCCN)CC[C@]3(C)[C@H](CC[C@@H]4[C@@]5(C)CC[C@H](O)C(C)(C)[C@@H]5CC[C@]43C)[C@@H]12 | -19.9% [100 µM] (active) |
| CC(C)(C)c1ccc(C(=O)Nc2sc3cc(O)ccc3c2C(N)=O)cc1 | 46.8% (inactive) |
| Cc1nn(CC(=O)O)c2c1C(=O)CC(C)(C)C2 | 106% (inactive) |
| CC(=O)O[C@@]12CO[C@@H]1C[C@H](O)[C@@]1(C)C(=O)[C@H](O)C3=C(C)[C@@H](OC(=O)[C@H](O)[C@@H](NC(=O)OC(C)(C)C)c4ccccc4)C[C@@](O)([C@@H](OC(=O)c4ccccc4)C12)C3(C)C (some centres not stated) | 3.09% (active) |
| CCn1cc(C(=O)N/N=C/c2cccs2)c(=O)c2cc(F)c(N3CCNC(C)C3)c(F)c21 (configuration not stated) | 55.1% (inactive) |
| CCC1CCc2nc3sc(C(=O)Nc4ccccc4F)c(N)c3cc2C1 (configuration not stated) | 25% (inactive) |
